# Screens (PubChem)
# NPYLR7 ag = activates Aedes aegypti NPYLR7 receptor; AID 1259423; activation, % at 10 µM; HEK293T NPYLR7/Galpha15, GCaMP6s calcium fluorescence; 0.15% of 270,000 active; in the data active = activation above about 40%;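 also: 0% = vehicle and 100% = reference agonist at the receptor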
# mcGAS lum = inhibitors of mouse cGAS; AID 1259399; Q8C6L5; 0.15% of 160,000 active; inhibition, % at 12.5 µM; recombinant cGAS, Kinase-Glo ATP depletion luminescence;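 also: 0% = negative control wells and 100% = reference inhibitor with no enzyme activity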
# Target sequence (Q8C6L5 whole entry, looked up): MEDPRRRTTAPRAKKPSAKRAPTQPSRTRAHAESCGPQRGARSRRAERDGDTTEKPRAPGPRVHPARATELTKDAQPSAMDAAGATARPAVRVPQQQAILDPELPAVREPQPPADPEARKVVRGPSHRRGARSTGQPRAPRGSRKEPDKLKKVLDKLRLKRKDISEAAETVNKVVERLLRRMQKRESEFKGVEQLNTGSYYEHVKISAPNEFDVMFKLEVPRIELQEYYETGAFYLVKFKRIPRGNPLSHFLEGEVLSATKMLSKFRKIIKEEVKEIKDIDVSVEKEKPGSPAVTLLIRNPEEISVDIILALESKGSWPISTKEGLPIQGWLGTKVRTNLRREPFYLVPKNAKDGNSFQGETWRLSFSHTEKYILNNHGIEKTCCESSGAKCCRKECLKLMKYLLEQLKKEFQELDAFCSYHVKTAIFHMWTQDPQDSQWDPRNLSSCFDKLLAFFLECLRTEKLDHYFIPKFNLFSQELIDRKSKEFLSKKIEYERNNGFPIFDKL
# hcGAS inh = blocks human cGAS activity; Q8N884; recombinant h-cGAS, ATP depletion, Kinase-Glo luminescence; inhibition, % at 12.5 µM; 0.081% of 290,000 active; AID 1259398;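 also: 0% = vehicle reaction and 100% = reaction without DNA for no activity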
# Numbers without * were called inactive; . = no result given; ! = not active in a repeat. An excerpt weighted towards active compounds, which were near 0.28% of everything screened. Rule as the data show it, unless noted: active = inhibition above about 40%; inactive = the rest.
SMILES,NPYLR7 ag,mcGAS lum,hcGAS inh
CCNC(=O)[C@H]1O[C@@H](n2cnc3c(N)ncnc32)C(O)[C@H]1O (stereo not given in full),191*,-3,-1
CC1=C(C(=O)OC(C)(C)C)C2(C(=O)Nc3ccc(Br)cc32)C(C(=O)OC(C)(C)C)C(=N)O1 (stereo not given),9,-5,-5
Cc1ccc(C)c(Cn2cccc(C(=O)Nc3cc(Cl)ccc3C#N)c2=O)c1,6,.,2
Cc1ccccc1N1C(=O)/C(=C/c2ccco2)C(=O)NC1=S,-2,86*,41*
Cc1cccn2cc(CC(=O)N3CCN(CC(C)O)CC3)nc12 (stereo not given),10,-7,-6
Oc1c(Cl)c(Cl)c(Cl)c(Cl)c1Cl,6,.,70*
COCc1c(C(=O)N2CCN(C)C3(CCN(C)CC3)C2)noc1C,3,.,-6
Cc1cccc(N2C(=O)NC(=O)/C(=C/c3cn(C)c4ccccc34)C2=O)c1,53*,1,0
O=C(c1scc2c1CCCC2)N1C[C@H]2C[C@@H](C1)c1cccc(=O)n1C2,15,.,-6
CC(=O)O.CC(=O)O.[Cd],-9,.,74*
O=[N+]([O-])c1ccc(Cl)c2nonc12,139*,-5,-14
Cc1nc(-c2ccc(N(C)C)cc2)cc([C@H]2CN3CC[C@H]2C[C@@H]3COC(=O)Nc2ccc(F)cc2F)n1,2,-5,-5
N#CC1C(=N)Oc2c(c(=O)oc3ccccc23)C1c1cccc(F)c1 (stereo not given),-2,4,4
O=S1(=O)CCN(C2CCC3(CCNCC3)CC2)CC1,.,0,1
C#C[C@H]1CN2CC[C@H]1C[C@@H]2CNC(=S)Nc1ccc(C#N)cc1,7,0,1
O=[N+]([O-])c1cc([As](=O)(O)O)ccc1O,-9,.,83*!
O=[N+]([O-])c1cc(O)c(O)c([N+](=O)[O-])c1,-6,8,3
COc1ccc2c3c([nH]c2c1)C(C)=NCC3,0,-3,-6
COc1ccc(CC(=O)N2CCN(C(c3ccccc3)c3ccc(Br)cc3)CC2)cc1 (stereo not given),-4,1,1
CC[C@@]1(O)C[C@H](O[C@H]2C[C@H](N(C)C)[C@H](O)[C@H](C)O2)c2c(cc3c(c2O)C(=O)c2c(O)cccc2C3=O)[C@H]1C(=O)OC,34,.,72*
O=[N+]([O-])c1cc(Cl)ccc1Cl,9,-2,0
CC[C@@]1(O)C[C@H](O)c2c(cc3c(c2O)C(=O)c2c(O)ccc(O)c2C3=O)[C@H]1C(=O)OC,-13,.,-6
Cc1ccsc1CN1C[C@H]2CC[C@@H]1CN(C)C2,.,0,-1
O=c1c2cnc3ncnn3c2ccn1CCc1cnc[nH]1,5,.,-3
O=[N+]([O-])c1ccc(O)c([N+](=O)[O-])c1,-28,.,72*
N#Cc1cccc(CN2C[C@@H]3C[C@H](C2)c2ccc(/C=C/c4ccc(Cl)cc4)c(=O)n2C3)c1,-7,-4,-6
CC[C@@]1(O)C[C@H](O[C@H]2C[C@H](N(C)C)[C@H](O)[C@H](C)O2)c2c(cc3c(c2O)C(=O)c2c(O)ccc(O)c2C3=O)[C@H]1C(=O)OC,9,.,44*
CCCC12CN3CC(C)(CN(C1)C3C(C)C)C2=O (stereo not given),5,.,-9
CCOP1(=S)C2=C(N3CCOCC3)CC(C)(C)CC2=NN1c1ccccc1 (stereo not given),-16,.,1
COc1ccc(-n2nc(C(C)(C)C)c3c2N(CC(=O)NC2CC2)C(=O)CSC3c2ccccc2C)cc1 (stereo not given),20,-3,-4
